# From PubChem BioAssay (Tox21)
# Activity calls are given as the source filed them. A call without a number means that no potency is given here. Calls come from the whole dose curve.
# Target: Muscarinic acetylcholine receptor M1 (Homo sapiens) (UniProt P11229)
# Test: Cholinergic receptor muscarinic 1 (CHRM1) small molecule agonists, cell-based qHTS assay (AID 1963589); note: nearly all actives have a fitted effect of over 35% in size
# Settings: CHRM1-CHO cells, agonist mode, calcium flux fluorescence; series mostly up to 76.8 µM
# Source text: National Center for Advancing Translational Sciences [NCATS]
# Division of Preclinical Innovation [DPI]
# U.S. Environmental Protection Agency [EPA]
# National Institutes of Environmental Health Sciences [NIEHS]
# National Toxicology Program [NTP]
# U.S. Food and Drug Administration [FDA]
# The CHRM1 is a muscarinic receptor. This receptor plays a crucial role in learning and memory processes and has long been identified as a promising therapeutic target for the improvement of cognitive decline in Alzheimer's disease (AD). The CHRM1-CHO cell line stably expressing human muscarinic acetylcholine receptor M1 (CHRM1) can be used for screening agonists and antagonists of interactions between CHRM1 and its ligands. The CHRM1-CHO Calcium Flux Assay is a homogeneous fluorescence-based assay for detecting the intracellular calcium level using FDSS kinetic plate reader system.
# CHRM1-CHO cells were dispensed at 1000 cells/3uL/well in 1536-well black-clear bottom plates using a Multidrop Dispenser. After the assay plates were incubated at a 37 C/5% CO2 incubator for 18 h, 3 uL of Dye Loading Buffer was transferred to the assay plate by a Flying Reagent Dispenser. The assay plates were incubated at 37 C for 1h. For agonist mode, 23 nL of compounds dissolved in DMSO, positive controls or DMSO only was transferred to the assay plate by a pin tool. […] Each test compound was measured at 15 concentrations in three independent runs.
# Potency is the fitted concentration of half-maximal effect.
# Sequence of Muscarinic acetylcholine receptor M1 (Homo sapiens) (P11229 whole entry, looked up): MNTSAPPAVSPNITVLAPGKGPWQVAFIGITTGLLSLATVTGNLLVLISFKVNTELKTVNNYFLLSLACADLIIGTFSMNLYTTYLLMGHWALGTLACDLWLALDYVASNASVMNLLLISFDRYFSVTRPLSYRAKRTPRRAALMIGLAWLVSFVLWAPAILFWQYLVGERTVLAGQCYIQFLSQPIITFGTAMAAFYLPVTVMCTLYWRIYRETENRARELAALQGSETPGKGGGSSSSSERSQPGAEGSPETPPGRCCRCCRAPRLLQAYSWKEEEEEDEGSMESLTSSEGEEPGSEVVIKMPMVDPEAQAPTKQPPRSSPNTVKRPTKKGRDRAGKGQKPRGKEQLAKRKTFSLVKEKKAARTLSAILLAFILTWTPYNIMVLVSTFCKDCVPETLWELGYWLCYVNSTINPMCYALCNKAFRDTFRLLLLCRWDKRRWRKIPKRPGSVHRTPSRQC
row,SMILES,Potency
1,CCOC(=O)CCN(SN(C)C(=O)Oc1cccc2c1OC(C)(C)C2)C(C)C,inactive
2,CC(C)(c1cc(Cl)c(O)c(Cl)c1)c1cc(Cl)c(O)c(Cl)c1,inactive
3,O=C(Nc1ccccc1)N(Cc1ccc(Cl)cc1)C1CCCC1,inactive
4,COc1ccc2c(c1OC)CN1CCc3cc4c(cc3C1C2)OCO4 (stereo not given),inactive
5,CC1(C)CON(Cc2ccccc2Cl)C1=O,inactive
6,O=C(O)CC(Cl)C(=O)O (stereo not given),inactive
7,ClCBr,inactive
8,O=C1OC(c2ccc(O)c(S(=O)(=O)O)c2)(c2ccc(O)c(S(=O)(=O)O)c2)c2c(Br)c(Br)c(Br)c(Br)c21,inactive
9,CCOc1ccc(C(C)(C)COCc2cccc(Oc3ccccc3)c2)cc1,inactive
10,CCOP(=O)(OCC)Oc1nc(Cl)c(Cl)cc1Cl,inactive
11,C=C(C)CN(CC)c1c([N+](=O)[O-])cc(C(F)(F)F)cc1[N+](=O)[O-],inactive
12,O=C1c2ccccc2C(=O)C1C(=O)C(c1ccccc1)c1ccc(Cl)cc1 (stereo not given),inactive
13,O=[N+]([O-])c1cccc2cccc([N+](=O)[O-])c12,inactive
14,O=[N+]([O-])C(Br)Br,inactive
15,C[N+]1(CCF)[C@@H]2CC[C@H]1CC(OC(=O)C(O)(c1ccccc1)c1ccccc1)C2 (stereo not given in full),inactive
16,CN(C)S(=O)(=O)N(SC(F)(Cl)Cl)c1ccccc1,43.6 µM (active)
17,NNC(N)=O,inactive
18,O=[N+]([O-])c1cccc2c([N+](=O)[O-])cccc12,inactive
19,COP(=S)(OC)Oc1cc(Cl)c(I)cc1Cl,inactive
20,CCCCOC(C)=O,inactive

row,SMILES,Potency
1,O=[N+]([O-])c1ccc(F)c([N+](=O)[O-])c1,inactive
2,[O-][Cl+3]([O-])([O-])O,inactive
3,CCC1(c2ccccc2)C(=O)N(COC)C(=O)N(COC)C1=O,inactive
4,II,inactive
5,CC(C)[C@@H](Nc1ccc(C(F)(F)F)cc1Cl)C(=O)OC(C#N)c1cccc(Oc2ccccc2)c1 (stereo not given in full),inactive
6,CCCCOC(=O)[C@@H](C)Oc1ccc(Oc2ccc(C#N)cc2F)cc1,inactive
7,CNC(=O)Oc1ccccc1C(C)C,inactive
8,O=C(Cl)c1ccc(Cl)cc1,inactive
9,c1ccc2c(c1)OCC(C1=NCCN1)O2 (stereo not given),inactive
10,C#C[C@]1(O)C=C[C@H]2[C@@H]3CCC4=CC(=O)CC[C@@H]4[C@H]3CC[C@@]21CC,inactive
11,O=C(NC(=O)c1c(F)cccc1F)Nc1ccc(OC(F)(F)C(F)OC(F)(F)F)c(Cl)c1 (stereo not given),inactive
12,COC(=O)C1(O)c2ccccc2-c2ccccc21,inactive
13,CC1(C)CCC(Cc2ccc(Cl)cc2)C1(O)Cn1cncn1 (stereo not given),inactive
14,CC1(C)C(/C=C(\Cl)C(F)(F)F)C1C(=O)OC(C#N)c1cccc(Oc2ccccc2)c1 (stereo not given),inactive
15,CC(C)(CCl)C(=O)Cl,inactive
16,COC(=O)N(C(=O)N1COC2(C(=O)OC)Cc3cc(Cl)ccc3C2=N1)c1ccc(OC(F)(F)F)cc1 (stereo not given),inactive
17,CC[C@H]1C[C@@H]2C[C@H]3c4[nH]c5ccc(OC)cc5c4CCN(C2)[C@@H]13,inactive
18,CN1C(=O)C(O)N=C(c2ccccc2)c2cc(Cl)ccc21 (stereo not given),inactive
19,CO/C=C(/C(=O)OC)c1ccccc1COc1cccc(C(F)(F)F)n1,inactive
20,Nc1ccc(Sc2ccc(N)cc2)cc1,inactive
